The results in this text go back to the supplement of paper PMC6522484.

Structures are written as SMILES. ± gives the standard deviation of the averaged measurements.

Test [1] relates to DLD1. The test can be described thus: cell viability (CellTiter-Glo) relative to plate median (fraction of plate median); higher = more viable cells. The note with it: 5 µM; treatment time 24 h; reporter: 7TFP. Put shortly:
(§1)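 Library compounds were added at a final concentration of 5 µM for 24 h to colorectal cancer cells stably transduced with a lentiviral TCF/Wnt firefly luciferase reporter. Reported values are firefly luciferase or CellTiterGlo luminescence, normalised per well to the plate median. Each value averages two independent replicates.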
A general note: ATP-based viability assays read luminescence as a measure of living cells.

A further test concerns HCT116. The test is described as above. As to conditions: 5 µM; treatment time 24 h; reporter: TCF4/Wnt. Put shortly:
as §1

Test [2] has as its system SW480. The test is described as above. The note with it: 5 µM; treatment time 24 h; reporter: 7TFP. Put shortly: as §1
Test [3] relates to DLD1. The test can be described thus: TCF/Wnt firefly luciferase reporter signal relative to plate median (fraction of plate median); higher = higher Wnt reporter signal. As to conditions: 5 µM; treatment time 24 h; reporter: 7TFP. Put shortly:
as §1

Test [4] deals with SW480. The test is described as above. As to conditions: 5 µM; treatment time 24 h; reporter: 7TFP. Put shortly: as §1

Turning to `O=[N+]([O-])c1cccc2cn[nH]c12`, the cell viability came out at 1.015 ± 0.0071 in the test on DLD1 [1], 0.987 ± 0.076 in the test with HCT116 and 0.962 ± 0.047 with SW480 [2]. For the same compound, the “TCF/Wnt firefly luciferase reporter signal” value in the test with DLD1 [3] is 1.1 ± 0.042; in the test on SW480 [4] it was 1.14 ± 0.021.
For the compound `CN1CCN(CCCN2c3ccccc3Sc3ccc(C(F)(F)F)cc32)CC1`, the cell viability with DLD1 [1] turned out to be 0.999 ± 0.0014; in the test on HCT116, 1.08 ± 0.13; in the test on SW480 [2], 1.09 ± 0.028. For the same compound, the entries for the “TCF/Wnt firefly luciferase reporter signal” value in the test with DLD1 [3] and with SW480 [4] were 1.21 ± 0.17 and 1.05 ± 0.14, respectively.
On to `COc1ccc2c(c1)c(CC(=O)O)c(C)n2C(=O)c1ccc(Cl)cc1`, for which the cell viability with DLD1 [1] was determined as 1.01 ± 0.016; in the test with HCT116, 0.785 ± 0.33; in the test on SW480 [2], 1.03 ± 0.028. In addition, the “TCF/Wnt firefly luciferase reporter signal” value with DLD1 [3] was 1.08 ± 0.014; in the test with SW480 [4], 1.1 ± 0.014.
Taken in the same sequence, the figures for `Oc1c(I)cc(Cl)c2cccnc12` were 1.06 ± 0.21, 0.949 ± 0.12, 1.13 ± 0.042, 1.2 ± 0.27 and 1.14 ± 0.11.
Taken in the same sequence, the figures for `Cc1nc2ccccn2c(=O)c1CCN1CCC(C(=O)c2ccc(F)cc2)CC1` were 0.911 ± 0.15, 1.03 ± 0.099, 1.04 ± 0.057, 1.01 ± 0.037 and 0.947 ± 0.017.
`O=C1O[C@H]([C@@H](O)CO)C(O)=C1O`: the cell viability in the test on DLD1 [1] came out at 0.983 ± 0.024; with HCT116, 1.02 ± 0.12; in the test on SW480 [2], 1.01 ± 0.035. Further, the entries for the “TCF/Wnt firefly luciferase reporter signal” value with DLD1 [3] and in the test on SW480 [4] were 0.87 ± 0.069 and 0.969 ± 0.073, respectively.
Regarding `CC(=O)OCC(=O)[C@@]1(O)CC[C@H]2[C@@H]3CC[C@@H]4C[C@H](O)CC[C@]4(C)[C@H]3C(=O)C[C@@]21C`, the cell viability was 0.905 ± 0.11 in the test with DLD1 [1], 1 ± 0.071 in the test on HCT116 and 0.939 ± 0.011 in the test on SW480 [2]. The “TCF/Wnt firefly luciferase reporter signal” value stood at 0.968 ± 0.036 in the test on DLD1 [3] and 0.885 ± 0.019 in the test on SW480 [4].
Taken in the same sequence, the figures for `COc1cc2oc3cc(OC)c(OC)c(CC=C(C)C)c3c(=O)c2c(OC)c1CC=C(C)C` were 1.03 ± 0.028, 1.08 ± 0.13, 1.035 ± 0.0071, 1.23 ± 0.12 and 1.02 ± 0.06.
Taken in the same sequence, the figures for `COc1ccc(-c2cc(C(F)F)nn2-c2ccc(S(N)(=O)=O)cc2)cc1F` were 0.869 ± 0.086, 1.01 ± 0.014, 1.04 ± 0.057, 0.983 ± 0.025 and 0.995 ± 0.078.
Taken in the same sequence, the figures for `Clc1ccc2c(c1)C(N1CCNCC1)=Nc1ccccc1O2` were 1.045 ± 0.0071, 1.085 ± 0.0071, 0.995 ± 0.021, 0.789 ± 0.058 and 0.905 ± 0.042.
Turning to `CC12CC3CC(C)(C1)CC(N)(C3)C2`, the cell viability came to 1.06 ± 0.16 in the test with DLD1 [1], 1.05 ± 0.05 in the test with HCT116 and 1.02 ± 0.014 in the test on SW480 [2]. Moreover, the “TCF/Wnt firefly luciferase reporter signal” value with DLD1 [3] and in the test on SW480 [4] was 1.04 ± 0.064 in each case.
As for `CCCCNS(=O)(=O)c1ccccc1` [N-butylbenzenesulphonamide (AB2)], the cell viability in the test on DLD1 [1] was found to be 0.978 ± 0.19; with HCT116, 1 ± 0.022; in the test on SW480 [2], 0.964 ± 0.052. Moreover, the “TCF/Wnt firefly luciferase reporter signal” value was 0.908 ± 0.13 in the test on DLD1 [3] and 0.919 ± 0.14 in the test with SW480 [4].
Regarding `CC(O)(P(=O)(O)O)P(=O)(O)O`, the cell viability with DLD1 [1] is 0.949 ± 0.073; with HCT116 it was 0.943 ± 0.032; in the test on SW480 [2], 0.956 ± 0.037. Also, the “TCF/Wnt firefly luciferase reporter signal” value was 1 ± 0.13 in the test on DLD1 [3] and 0.968 ± 0.06 with SW480 [4].
With `C[C@H]1[C@@H](O)O[C@@H]2O[C@@]3(C)CC[C@H]4[C@H](C)CC[C@@H]1[C@@]24OO3`, the cell viability in the test with DLD1 [1] is 1.05 ± 0.09; with HCT116, 0.746 ± 0.12; in the test with SW480 [2], 1.24 ± 0.05. For the same compound, the “TCF/Wnt firefly luciferase reporter signal” value with DLD1 [3] worked out at 0.761 ± 0.2; in the test with SW480 [4], 1.01 ± 0.052.
Taken in the same sequence, the figures for `NCCCC[C@H](NC(=O)[C@H](Cc1ccc(O)cc1)NC(=O)[C@@H](N)CCCCN)C(=O)O` were 1.04 ± 0.064, 0.967 ± 0.042, 1.06 ± 0.035, 1.05 ± 0.095 and 1.03.
As for `CNCC[C@@H](Oc1ccccc1C)c1ccccc1`, the cell viability with DLD1 [1] came out at 0.949 ± 0.073; with HCT116, 0.941 ± 0.043; with SW480 [2], 0.969 ± 0.021. Further, the “TCF/Wnt firefly luciferase reporter signal” value in the test with DLD1 [3] stood at 1.02 ± 0.014; with SW480 [4] it was 1.08 ± 0.042.
As for `Clc1ccc(COC(Cn2ccnc2)c2ccc(Cl)cc2Cl)c(Cl)c1` (stereo not given), the results for the cell viability in the test with DLD1 [1], in the test on HCT116 and in the test with SW480 [2] were 0.964 ± 0.042, 1.01 ± 0.014 and 0.973 ± 0.0099, respectively. For the same compound, the “TCF/Wnt firefly luciferase reporter signal” value in the test with DLD1 [3] amounted to 1.04 ± 0.11; in the test on SW480 [4] it was 1.04 ± 0.12.
With `C[n+]1cc2c3c(ccc2c2ccc4cc5c(cc4c21)OCO5)OCO3`, the cell viability in the test on DLD1 [1] amounted to 1.02 ± 0.021; in the test on HCT116, 1.08 ± 0.12; with SW480 [2], 0.99 ± 0.043. Also, the “TCF/Wnt firefly luciferase reporter signal” value turned out to be 1 ± 0.081 in the test on DLD1 [3] and 0.981 ± 0.011 in the test on SW480 [4].
Turning to `O=C(O)CCC(=O)OC[C@@H](NC(=O)C(Cl)Cl)[C@H](O)c1ccc([N+](=O)[O-])cc1`, the cell viability in the test on DLD1 [1] worked out at 1 ± 0.12; in the test on HCT116 it was 0.895 ± 0.04; in the test with SW480 [2], 0.977 ± 0.027. The entries for the “TCF/Wnt firefly luciferase reporter signal” value in the test on DLD1 [3] and in the test with SW480 [4] were 0.838 ± 0.044 and 0.97 ± 0.022, respectively.
Taken in the same sequence, the figures for `CCN(CC)CCOC(=O)C(c1ccccc1)C1CCCCC1` (stereo not given) were 0.986 ± 0.0071, 0.938 ± 0.13, 0.978 ± 0.046, 0.996 ± 0.0057 and 1.05 ± 0.075.
Taken in the same sequence, the figures for `O=C(/C=C/c1ccc(O)c(O)c1)O[C@@H]1C[C@](O)(C(=O)O)C[C@@H](O)[C@H]1O` were 0.9805 ± 0.0064, 0.95 ± 0.071, 0.9255 ± 0.0092, 0.931 ± 0.096 and 0.9705 ± 0.0064.
Consider `CC(=O)Oc1ccc(-c2cc(=O)c3c(OC(C)=O)cc(OC(C)=O)cc3o2)cc1`, for which the results for the cell viability in the test on DLD1 [1], with HCT116 and with SW480 [2] were 0.993 ± 0.038, 0.934 ± 0.093 and 0.9365 ± 0.005, respectively. Moreover, the “TCF/Wnt firefly luciferase reporter signal” value in the test on DLD1 [3] is 1.01 ± 0.021; in the test with SW480 [4] it was 0.926 ± 0.011.
Taken in the same sequence, the figures for `CCN(CCO)CCCC(C)Nc1ccnc2cc(Cl)ccc12` (stereo not given) were 1.05 ± 0.097, 0.998 ± 0.1, 0.986 ± 0.0057, 1.02 ± 0.076 and 1.045 ± 0.0071.
Taken in the same sequence, the figures for `CCCc1ncc(C[n+]2ccccc2C)c(N)n1` were 0.995 ± 0.05, 0.935 ± 0.059, 0.972 ± 0.0028, 0.956 ± 0.057 and 0.987 ± 0.011.
Taken in the same sequence, the figures for `Cc1ccc(C(=O)Nc2ccc(S(=O)(=O)O)c3cc(S(=O)(=O)O)cc(S(=O)(=O)O)c23)cc1NC(=O)c1cccc(NC(=O)Nc2cccc(C(=O)Nc3cc(C(=O)Nc4ccc(S(=O)(=O)O)c5cc(S(=O)(=O)O)cc(S(=O)(=O)O)c45)ccc3C)c2)c1` were 1.02 ± 0.068, 0.929 ± 0.13, 1.04 ± 0.035, 0.936 ± 0.018 and 0.954 ± 0.11.
In the case of `C=CCc1ccc(O)c(OC)c1`, the cell viability worked out at 0.978 ± 0.013 with DLD1 [1], 1.07 ± 0.16 in the test on HCT116 and 0.943 ± 0.063 with SW480 [2]. Also, the entries for the “TCF/Wnt firefly luciferase reporter signal” value in the test with DLD1 [3] and with SW480 [4] were 1.06 ± 0.12 and 1.09 ± 0.078, respectively.
Turning to `CN1C(=O)CC[C@H]1c1cccnc1`, the values for the cell viability with DLD1 [1], in the test on HCT116 and in the test on SW480 [2] were 1.03 ± 0.035, 1.1 ± 0.078 and 1.07 ± 0.014, respectively. Also, the “TCF/Wnt firefly luciferase reporter signal” value in the test on DLD1 [3] was found to be 1.06 ± 0.057; with SW480 [4] it was 0.94 ± 0.073.
On to `CC(=O)NCC(=O)c1c[nH]c2ccccc12` [N-Acetyl-beta-oxotryptamin], for which the cell viability in the test on DLD1 [1] amounted to 1.02 ± 0.048; with HCT116, 0.983 ± 0.095; in the test with SW480 [2] it was 0.982 ± 0.013. The results for the “TCF/Wnt firefly luciferase reporter signal” value in the test on DLD1 [3] and with SW480 [4] were 1.11 ± 0.085 and 0.932 ± 0.052, respectively.
